Results taken from PubChem BioAssay (NCATS).
Inconclusive results are not listed. Calls of active or inactive are those of the source. Unless noted, calls come from the whole dose curve; as a rule, active = well fitted curve in the direction sought with a large enough effect; inconclusive = small, poorly fitted or top-dose-only effect, or another doubt; inactive = no such curve, though single readings can be large; an effect the other way counts as inactive or inconclusive.

Experiments:
[1] = qHTS Assay for Lipid Storage Modulators (AID 1519; calls by dose curve; for activity change, negative = inhibition: % is set by controls: 0 for no effect and ±100 for the full control effect); conditions: Drosophila S3 cells, BODIPY lipid droplet/cell ratio, laser cytometry, cells loaded with oleic acid
How it was run: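 Cells seeded at 5,000 per well were treated with compounds over a concentration series and loaded with oleic acid (400 uM, as added). Lipid droplet fluorescence (488 nm excitation, 500-530 nm channel) was read by laser-scanning cytometry and normalized to 20 uM Triacsin C.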

[2] = target: Ubiquitin carboxyl-terminal hydrolase 1 (Homo sapiens) (UniProt O94782); experiment: Inhibitors of USP1/UAF1: Pilot qHTS (AID 504865); conditions: purified USP1/UAF1, Ub-rhodamine cleavage fluorescence; series mostly up to 114 µM;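 note: rhodamine fluorescence freed from ubiquitin-rhodamine substrate followed over time; top concentration of the series differs between compounds; % is set by controls: 0 for no effect and ±100 for the full control effect; nearly all actives have a fitted effect of over 35% in size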
Ubiquitin carboxyl-terminal hydrolase 1 (Homo sapiens), sequence (O94782 whole entry, looked up): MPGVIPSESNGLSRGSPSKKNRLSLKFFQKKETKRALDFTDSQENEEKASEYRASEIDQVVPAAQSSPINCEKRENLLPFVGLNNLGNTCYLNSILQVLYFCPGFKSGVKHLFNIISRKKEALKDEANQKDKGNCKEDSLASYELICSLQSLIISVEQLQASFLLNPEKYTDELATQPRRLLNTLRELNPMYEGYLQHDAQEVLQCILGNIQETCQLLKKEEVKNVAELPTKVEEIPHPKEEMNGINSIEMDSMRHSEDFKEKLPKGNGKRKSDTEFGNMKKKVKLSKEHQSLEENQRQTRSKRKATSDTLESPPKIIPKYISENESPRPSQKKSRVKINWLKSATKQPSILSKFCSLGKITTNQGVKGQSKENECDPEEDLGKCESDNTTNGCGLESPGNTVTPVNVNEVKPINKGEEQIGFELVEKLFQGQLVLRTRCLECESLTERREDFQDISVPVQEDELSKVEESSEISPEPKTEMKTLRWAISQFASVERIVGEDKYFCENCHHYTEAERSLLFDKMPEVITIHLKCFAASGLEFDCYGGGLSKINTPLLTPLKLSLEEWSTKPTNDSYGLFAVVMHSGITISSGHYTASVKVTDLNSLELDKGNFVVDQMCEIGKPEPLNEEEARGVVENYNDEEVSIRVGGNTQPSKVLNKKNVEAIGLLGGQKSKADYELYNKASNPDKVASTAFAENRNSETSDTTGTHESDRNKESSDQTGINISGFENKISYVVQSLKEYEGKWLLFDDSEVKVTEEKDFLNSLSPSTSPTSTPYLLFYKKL
How it was run: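 Enzyme-free wells gave the negative control, while test wells held 1nM USP1/UAF1 preincubated with compound for 15 min at room temperature. Ub-Rho at 150nM final started the reaction, and fluorescence at 480/540 nm was recorded kinetically.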

[3] = target: ATP-dependent 6-phosphofructokinase (Trypanosoma brucei brucei) (UniProt O15648); experiment: qHTS Assay to Find Inhibitors of T. brucei phosphofructokinase: hit validation (AID 492961);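 note: luminescence reports ADP formed as PFK phosphorylates fructose-6-phosphate with ATP; % is set by controls: 0 for no effect and ±100 for the full control effect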; conditions: T. brucei PFK, ADP-Glo luminescence; series mostly up to 24.3 µM
ATP-dependent 6-phosphofructokinase (Trypanosoma brucei brucei), sequence (O15648 whole entry, looked up): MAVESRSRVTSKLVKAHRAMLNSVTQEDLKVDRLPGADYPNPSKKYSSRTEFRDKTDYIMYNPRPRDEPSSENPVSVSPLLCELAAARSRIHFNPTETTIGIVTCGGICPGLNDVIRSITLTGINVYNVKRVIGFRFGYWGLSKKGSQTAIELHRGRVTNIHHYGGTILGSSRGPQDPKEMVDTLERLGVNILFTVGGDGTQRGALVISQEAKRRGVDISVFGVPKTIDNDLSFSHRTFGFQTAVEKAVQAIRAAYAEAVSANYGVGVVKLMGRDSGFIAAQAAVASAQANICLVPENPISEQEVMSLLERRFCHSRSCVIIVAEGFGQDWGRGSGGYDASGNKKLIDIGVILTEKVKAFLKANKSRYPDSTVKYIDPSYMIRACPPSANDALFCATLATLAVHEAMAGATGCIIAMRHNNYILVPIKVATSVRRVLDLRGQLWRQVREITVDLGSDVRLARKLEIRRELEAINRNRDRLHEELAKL
How it was run: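 Reaction: 0.1 M triethanolamine pH 8.0, 5 mM MgCl2, F6P 0.5 mM, ATP 0.1 mM, PFK 1.25 nM, 45 min RT. Read-out: ADP-Glo luminescence. Analysis: concentration-response fits, classed by r2 and efficacy.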

[4] = target: Luciferin 4-monooxygenase (Photinus pyralis) (UniProt P08659); experiment: Biochemical firefly luciferase enzyme assay for NPC (AID 624030);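 note: purified P. pyralis luciferase at 10 nM with luciferin and ATP substrate; 0% = DMSO and -100% = full luciferase inhibition by PTC124 control; nearly all actives have a fitted effect of over 70% in size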; conditions: purified P. pyralis luciferase, luminescence, 5 min; series mostly up to 24.9 µM
Luciferin 4-monooxygenase (Photinus pyralis), sequence (P08659 whole entry, looked up): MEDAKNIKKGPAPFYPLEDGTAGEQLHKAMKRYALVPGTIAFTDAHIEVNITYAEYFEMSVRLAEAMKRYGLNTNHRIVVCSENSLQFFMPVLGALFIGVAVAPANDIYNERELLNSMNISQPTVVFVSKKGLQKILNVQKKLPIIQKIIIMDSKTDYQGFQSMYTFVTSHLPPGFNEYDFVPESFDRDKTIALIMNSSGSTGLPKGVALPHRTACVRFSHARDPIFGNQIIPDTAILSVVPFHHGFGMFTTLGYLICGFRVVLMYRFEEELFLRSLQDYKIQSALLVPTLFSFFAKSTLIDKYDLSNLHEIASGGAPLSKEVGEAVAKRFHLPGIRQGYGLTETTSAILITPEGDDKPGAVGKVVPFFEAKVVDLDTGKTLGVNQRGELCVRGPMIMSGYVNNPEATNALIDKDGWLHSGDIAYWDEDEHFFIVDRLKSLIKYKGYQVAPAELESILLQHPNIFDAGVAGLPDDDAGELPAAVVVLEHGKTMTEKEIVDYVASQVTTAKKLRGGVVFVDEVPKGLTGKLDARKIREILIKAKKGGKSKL
How it was run: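 Counter-screen for direct inhibition of the luciferase enzyme by approved-drug library compounds, run at 10 nM enzyme in 50 mM Tris acetate (final). Luminescence was read within 5 min of enzyme-buffer addition and normalized to PTC124 versus DMSO (0%).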

[5] = qHTS profiling for inhibitors of Plasmodium falciparum proliferation (AID 504749); note: nearly all actives have a fitted effect of over 60% in size; note: potency is the fitted concentration of half-maximal effect;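 for activity, negative = inhibition: 0% = DMSO vehicle and full inhibition = artemisinin control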; conditions: P. falciparum in erythrocytes, SYBR Green DNA, 72 h
How it was run: (§1)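 P. falciparum-infected erythrocytes (0.3% parasitemia, 2.5% hematocrit final) were exposed to compounds for 72 h at 37 C in 5% CO2, then lysed with SYBR Green buffer overnight at room temperature; parasite DNA fluorescence was normalized to artemisinin and DMSO controls.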

3D7 = experiment: as above; conditions: P. falciparum in erythrocytes, SYBR Green DNA, 72 h; series mostly up to 12.8 µM
How it was run: as §1

AS120 = experiment: as above; conditions: P. falciparum in erythrocytes, SYBR Green DNA, 72 h; series mostly up to 12.8 µM
How it was run: as §1

C2A = experiment: as above; conditions: P. falciparum in erythrocytes, SYBR Green DNA, 72 h; series mostly up to 12.8 µM
How it was run: as §1

CP185 = experiment: as above; conditions: P. falciparum in erythrocytes, SYBR Green DNA, 72 h; series mostly up to 12.8 µM
How it was run: as §1

CP191 = experiment: as above; conditions: P. falciparum in erythrocytes, SYBR Green DNA, 72 h; series mostly up to 12.8 µM
How it was run: as §1

CP217 = experiment: as above; conditions: P. falciparum in erythrocytes, SYBR Green DNA, 72 h; series mostly up to 12.8 µM
How it was run: as §1

CP238 = experiment: as above; conditions: P. falciparum in erythrocytes, SYBR Green DNA, 72 h; series mostly up to 12.8 µM
How it was run: as §1

CP247 = experiment: as above; conditions: P. falciparum in erythrocytes, SYBR Green DNA, 72 h; series mostly up to 12.8 µM
How it was run: as §1

CP250 = experiment: as above; conditions: P. falciparum in erythrocytes, SYBR Green DNA, 72 h; series mostly up to 12.8 µM
How it was run: as §1

ECU = experiment: as above; conditions: P. falciparum in erythrocytes, SYBR Green DNA, 72 h; series mostly up to 12.8 µM
How it was run: as §1

FAB9 = experiment: as above; conditions: P. falciparum in erythrocytes, SYBR Green DNA, 72 h; series mostly up to 12.8 µM
How it was run: as §1

HB3 = experiment: as above; conditions: P. falciparum in erythrocytes, SYBR Green DNA, 72 h; series mostly up to 12.8 µM
How it was run: as §1

SC27B = experiment: as above; conditions: P. falciparum in erythrocytes, SYBR Green DNA, 72 h; series mostly up to 12.8 µM
How it was run: as §1

CP192 = experiment: as above; conditions: P. falciparum in erythrocytes, SYBR Green DNA, 72 h; series mostly up to 12.8 µM
How it was run: as §1

CP262 = experiment: as above; conditions: P. falciparum in erythrocytes, SYBR Green DNA, 72 h; series mostly up to 12.8 µM
How it was run: as §1

[6] = measured here: cell count channel max response
[7] = measured here: lipid channel max response
[8] = at 12.8 µM (top of the series), parasite line A
[9] = at 12.8 µM (top of the series), parasite line B

C1CCC(C(C[C@@H]2CCCCN2)C2CCCCC2)CC1
inactive: activity change, negative = inhibition ([1]; at 25.7 µM (top of the series)) -4.85% | Potency [2]
-15.6%: max response [1, 7]
-11.9%: max response [1, 6]

CC(=O)N(C[C@@H](C)C(=O)O)c1c(I)cc(I)c(N)c1I
2.03%: max response [1, 6]
inactive: activity change, negative = inhibition ([1]; at 25.7 µM (top of the series)) 0.163% | outcome [3] | Potency [2] | Potency [4] | activity, negative = inhibition [5, 8] 4.38% | activity, negative = inhibition [5, 9] 4.5% | Potency (3D7) | Potency (AS120) | Potency (C2A) | Potency (CP185) | Potency (CP191) | Potency (CP217) | Potency (CP238) | Potency (CP247) | Potency (CP250) | Potency (ECU) | Potency (FAB9) | Potency (HB3) | Potency (SC27B)
3.33%: max response [1, 7]

Cc1ccnc(N)c1
-7.5%: max response [1, 6]
inactive: activity change, negative = inhibition ([1]; at 57.5 µM (top of the series)) -1.11% | Potency [2]
-8.73%: max response [1, 7]

O=C(OC[C@@H](O)CO)c1ccccc1Nc1ccnc2cc(Cl)ccc12
9.55%: max response [1, 6]
inactive: activity change, negative = inhibition ([1]; at 25.7 µM (top of the series)) -2.54% | outcome [3] | Potency [4] | activity, negative = inhibition [5, 8] -14.6% | activity, negative = inhibition [5, 9] -22.4% | Potency (3D7) | Potency (AS120) | Potency (C2A) | Potency (CP185) | Potency (CP191) | Potency (CP192) | Potency (CP217) | Potency (CP238) | Potency (CP247) | Potency (CP250) | Potency (CP262) | Potency (ECU) | Potency (FAB9) | Potency (HB3) | Potency (SC27B)
3.2%: max response [1, 7]

CCC(=O)[C@@]1(C)[C@H](C)C[C@@H]2[C@@H]3CCC4=CC(=O)C=C[C@@]4(C)[C@H]3[C@H](O)C[C@]21C
-19.8%: max response [1, 7]
inactive: activity change, negative = inhibition ([1]; at 25.7 µM (top of the series)) -1.25% | outcome [3] | activity, negative = inhibition [5, 8] -6.51% | activity, negative = inhibition [5, 9] 3.51% | Potency (AS120) | Potency (C2A) | Potency (CP185) | Potency (CP191) | Potency (CP192) | Potency (CP217) | Potency (CP238) | Potency (CP247) | Potency (CP250) | Potency (CP262) | Potency (ECU) | Potency (FAB9) | Potency (HB3) | Potency (SC27B)
-14.6%: max response [1, 6]

CCOC(=O)O[C@]1(C(=O)COC(=O)CC)CC[C@@H]2[C@@H]3CCC4=CC(=O)C=C[C@@]4(C)[C@H]3[C@H](O)C[C@]21C
inactive: activity change, negative = inhibition ([1]; at 25.7 µM (top of the series)) -3.74% | outcome [3] | Potency [2] | Potency [4] | activity, negative = inhibition [5, 8] 4.34% | activity, negative = inhibition [5, 9] 0.379% | Potency (3D7) | Potency (AS120) | Potency (C2A) | Potency (CP185) | Potency (CP191) | Potency (CP192) | Potency (CP217) | Potency (CP238) | Potency (CP247) | Potency (CP250) | Potency (CP262) | Potency (ECU) | Potency (FAB9) | Potency (HB3) | Potency (SC27B)
-6.91%: max response [1, 6]
-11.8%: max response [1, 7]

CO[C@@H]1CC[C@@]2(C)[C@@H](CC[C@@]3(C)[C@H]2CC=C2[C@H]4CC(C)(C)[C@H](O)[C@@H](OC(C)=O)[C@]4(CO)[C@H](O)C[C@]23C)[C@@]1(C)CO (tested in a mixture with another compound)
7.61%: max response [1, 7]
inactive: activity change, negative = inhibition ([1]; at 25.7 µM (top of the series)) 0.0322% | Potency [2]
6.28%: max response [1, 6]

NCC[C@H](O)C(=O)N[C@H]1C[C@@H](N)[C@@H](O[C@H]2O[C@@H](CN)[C@@H](O)[C@@H](O)[C@@H]2O)[C@@H](O)[C@@H]1O[C@H]1O[C@@H](CO)[C@@H](O)[C@@H](N)[C@@H]1O
11.3%: max response [1, 7]
inactive: activity change, negative = inhibition ([1]; at 25.7 µM (top of the series)) -0.738%
11.5%: max response [1, 6]

CCN(CC)CCOC(=O)[C@@H](c1ccccc1)C1CCCCC1
-11.7%: max response [1, 6]
-16.6%: max response [1, 7]
inactive: activity change, negative = inhibition ([1]; at 25.7 µM (top of the series)) -5.77% | Potency [2]

CCN(CC)[C@@H](C)CN1c2ccccc2Sc2ccccc21
-2.65%: max response [1, 7]
-2.62%: max response [1, 6]
inactive: activity change, negative = inhibition ([1]; at 25.7 µM (top of the series)) 0.633% | outcome [3] | Potency [2] | Potency [4] | activity, negative = inhibition [5, 9] -12.9% | Potency (C2A) | Potency (CP185) | Potency (CP192) | Potency (CP238) | Potency (CP262) | Potency (FAB9) | Potency (HB3)

CO/N=C(\C(=O)N[C@@H]1C(=O)N2C(C(=O)O)=C(COC(N)=O)CS[C@@H]12)c1ccco1
-5.14%: max response [1, 6]
-2.21%: max response [1, 7]
inactive: activity change, negative = inhibition ([1]; at 25.7 µM (top of the series)) 1.43% | Potency [2]

FC(F)(F)c1ccccc1-c1ccc2ncnc(NC3CCNCC3)c2c1
inactive: activity change, negative = inhibition ([1]; at 57.5 µM (top of the series)) -0.848% | Potency [2]
6.31%: max response [1, 7]
8.99%: max response [1, 6]

CCOC(=O)Oc1c(OC)cc(C(=O)O[C@H]2C[C@H]3CN4CCc5c([nH]c6cc(OC)ccc56)[C@@H]4C[C@H]3[C@@H](C(=O)OC)[C@@H]2OC)cc1OC
-12.3%: max response [1, 7]
inactive: activity change, negative = inhibition ([1]; at 25.7 µM (top of the series)) -4.31% | outcome [3] | Potency [2] | Potency [4]
active: Potency ([5]; parasite line A) 4.47 µM | Potency (3D7) 3.16 µM | Potency (AS120) 3.55 µM
-12.6%: max response [1, 6]

CN(C/C=C\c1ccccc1)Cc1cccc2ccccc12
inactive: activity change, negative = inhibition ([1]; at 25.7 µM (top of the series)) -0.644% | outcome [3] | Potency [2] | Potency [4] | activity, negative = inhibition ([5]; at 28.7 µM (top of the series), parasite line A) 18.6% | activity, negative = inhibition ([5]; at 28.7 µM (top of the series), parasite line B) 9.39% | Potency (3D7) | Potency (AS120) | Potency (C2A) | Potency (CP185) | Potency (CP191) | Potency (CP192) | Potency (CP217) | Potency (CP238) | Potency (CP247) | Potency (CP250) | Potency (CP262) | Potency (ECU) | Potency (FAB9) | Potency (HB3) | Potency (SC27B)
-23.6%: max response [1, 7]
-24.2%: max response [1, 6]
